# Assay results published in article PMC5540273 (PLoS ONE, 2017).
# pKd: −log10 of the molar value.
# Experiments:
# TIE2 = tested on: T1, TIE2
# T1 construct: gene TEK
# TRKA = tested on: T2, TRKA
# T2 construct: gene NTRK1
# TRKC = tested on: T3, TRKC
# T3 construct: gene NTRK3
# 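Also: kd values determined as follow-up on hits from a single-replicate KINOMEscan panel screen.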
compound,measurement,setting,value
Fc1cc(Cl)ccc1Nc1ccnc2cc(-c3ccc(CN4CCCCC4)o3)ccc12 [GW560116],pKd,SRC,5.36
Cc1ccc(C(=O)Nc2ccc(Nc3ccnc4cc(-c5ccccn5)ccc34)cc2O)cc1.Cl [GW440146],pKd,SRMS,6.46
same,pKd,TNK2,6.92
O=C1NC(=O)C(N2CCc3ccccc32)=C1c1ccccc1Cl [SB-373598],pKd,SRMS,< 5.00
same,pKd,TAOK2,< 5.00
COc1cccc(-c2cc(-c3c[nH]nc3-c3ccccn3)ccn2)c1 [GW680338],pKd,SRPK1,< 5.00
CS(=O)(=O)c1ccc(-c2nc3n(c2-c2ccncc2)CCC3)cc1 [SKF-105942],pKd,STK16,< 5.00
same,pKd,TSSK1B,< 5.00
COc1cc2ncn(-c3cc(OCC4CCCO4)c(C(N)=O)s3)c2cc1OC (stereo not drawn) [GSK204607],pKd,STK35,5.44
Cl.O=C(Nc1cccc(-c2nn3ncccc3c2-c2ccnc(Nc3cccnc3)n2)c1)c1c(F)cccc1F [GSK312879],pKd,STK36,7.01
Cc1ccccc1-n1cnc2c(N)ncnc21 [SKF-97510],pKd,SYK,< 5.00
same,pKd,TLK1,< 5.00
O=C(Nc1ccccc1)Nc1cccc(Oc2ccc3nccn3n2)c1,pKd,TIE2,< 5.00
NC(=O)c1nnc2ccccc2c1N,pKd,TIE2,< 5.00
COc1ccc(Nc2nccc(-c3cccc(NC(=O)c4cc5cc(F)ccc5[nH]4)c3)n2)cc1 [GSK1229782],pKd,TNIK,6.09
Cc1ccc(-c2cc(-c3c[nH]nc3-c3ccccn3)ccn2)cc1 [GW684088],pKd,TNIK,6.80
Cc1cc(-c2ccc3c(c2)CC[C@@H](N[C@@H](C)c2ccccc2)C3)cnc1N.Cl [GW412617],pKd,TRKA,5.60
COc1cccc(NC(=O)NC2CCN(c3ccnc(Nc4ccc(F)cc4)n3)C2)c1 (stereo not drawn) [GSK1379721],pKd,TRKC,6.51
